28 molecules from PubChem BioAssay (NCATS) can be followed below.

A number with no mark means an inactive call. Inconclusive results are not listed. Active and inactive are the calls of the source. Unless noted, calls follow the shape of the dose curve; as a rule, active = well fitted curve in the direction sought with a large enough effect; inconclusive = small, poorly fitted or top-dose-only effect, or another doubt; inactive = no such curve, though single readings can be large; an effect the other way counts as inactive or inconclusive.

The target of experiment [1] is Cytochrome P450 2C19 (Homo sapiens) (UniProt P33261). As to the kind of experiment: qHTS Assay for Inhibitors and Substrates of Cytochrome P450 2C19 (AID 899). Also: nearly all actives have a fitted effect of over 60% in size. Also: potency is read from the fitted curve at half-maximal effect. In short, it runs like this: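 Signal comes from luciferase acting on luciferin released by CYP2C19-mediated hydroxylation of Luciferin-H EGE, 10uM (KM). Assay mix: 5nM enzyme, 50mM KPO4; 60 min at 37C with NADPH regeneration. Data normalized against 57uM ketoconazole.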

In experiment [2] the target is Cytochrome P450 2C9 (Homo sapiens) (UniProt P11712). As to the kind of experiment: qHTS Assay for Inhibitors and Substrates of Cytochrome P450 2C9 (AID 883). Also: nearly all actives have a fitted effect of over 60% in size. Also: potency is read from the fitted curve at half-maximal effect. As to activity change, negative = inhibition: % is scaled to controls: 0 for no effect and ±100 for the full control effect. In short, it runs like this: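 Signal: luciferase luminescence reporting luciferin produced by CYP2C9. Conditions: 10nM enzyme, Luciferin-H 100uM at KM, 25mM KPO4, 37C, 60 min NADPH-driven reaction. Reference: 57uM sulphaphenazole as 100% inhibition.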

Experiment [3] is described as follows: qHTS Assay for Identification of Small Molecule Agonists for Hypoxia Response Element Signaling Pathway (AID 914; active = well fitted activation curve with a large enough effect in the signal ratio, with a control signal flat, not every such curve was filed as active; the % refers to the signal ratio; also: potency is read from the fitted curve at half-maximal effect; as to activation: % of control where 0% means no effect). The conditions noted are these: ME-180 (cervical carcinoma) HRE-bla reporter, beta-lactamase ratio, CoCl2, 17 h; activation: hits give high values. In short, it runs like this:
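ME-180 cells carrying an HRE-driven beta-lactamase reporter were treated with compounds in a titration series plus an EC50 level of CoCl2 for 17 h at 37 degrees Celsius; CCF4 readout as the 460nm/530nm ratio gave AC50 values.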

Experiment [4] concerns the target Guanine nucleotide-binding protein G(i) subunit alpha-1 (Homo sapiens) (UniProt P63096). The experiment is described as follows: qHTS Assay for Inhibitors of RGS12 GoLoco Motif Activity (Green Fluorophore) (AID 879).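 Also: 0% = labeled peptide with Gαi1 and full inhibition = labeled peptide alone without protein; negative values mean loss of peptide binding seen as reduced polarization.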 In short, it runs like this: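 Fluorescence polarization assay: 50 nM Gαi1 with 10 nM FITC-labeled RGS12 GoLoco peptide in 10 mM Tris pH 7.5, 150 mM NaCl, 0.1 mM GDP, 0.05% NP40, 10 min at room temperature with compound.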

The target of experiment [5] is Muscarinic acetylcholine receptor M1 (Rattus norvegicus) (UniProt P08482). As to the kind of experiment: qHTS Assay for Antagonists of Acetylcholine Muscarinic M1 Receptor: Measurement of IP-One Response (AID 944). Also: nearly all actives have a fitted effect of over 75% in size. In short, it runs like this: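 Steps: plate transfected CHO-M1 cells overnight; add test compound, 10 min; add carbachol (200 nM, EC80) in stimulation buffer with LiCl; incubate 30 min; add labelled IP1 tracer and anti-IP1 antibody in lysis buffer; read HTRF after 10 min.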

Experiment [6] concerns the target Pyruvate kinase (Leishmania mexicana) (UniProt Q27686). The experiment is described as follows: qHTS Validation Assay for Inhibitors of Leishmania Mexicana Pyruvate Kinase (AID 945).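 Also: 0% = DMSO only neutral control wells.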 In short, it runs like this:
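LmPYK E451W 0.2 nM; 0.5 mM PEP, 0.1 mM ADP, 7 mM MgCl2, 50 mM KCl, imidazole pH 7.2, 0.01% Tween 20, 0.05% BSA; 1 h RT; PKLight luminescence; DMSO-normalized.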

Experiment [7] addresses Pyruvate kinase PKM (Homo sapiens) (UniProt P14618). The experiment is described as follows: qHTS Assay for Activators of Human Muscle Pyruvate Kinase (AID 954; active = well fitted curve in the direction sought with a large enough effect, not every such curve was filed as active;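 also: 0% = uninhibited enzyme and -100% = no enzyme or full thiadiazolimine inhibition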). In short, it runs like this: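 Enzyme was run at intermediate activity so both inhibitors and activators could be detected. ATP formed from ADP and PEP by 0.1 nM human PKM2 during a 1 h room-temperature incubation was quantified by coupled luciferase luminescence.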

Experiment [8] has as its target Alpha-galactosidase A (Homo sapiens) (UniProt P06280). The experiment is described as follows: Counterscreen for Glucocerebrosidase Inhibitors: qHTS Assay for Human alpha-Galactosidase at pH 4.5 (AID 992). Also: 0% is about no effect. In short, it runs like this: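 Read-out is 4-methylumbelliferone fluorescence (365 nm excitation, 440 nm emission) after a pH 10 NaOH/glycine stop. Reactions held 2 nM enzyme and 80 uM substrate at pH 4.5 for 20 min at room temperature.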

In experiment [9] the target is alpha-glucosidase (Oryza sativa, rice) (UniProt Q653V4). As to the kind of experiment: Counterscreen for Glucocerebrosidase Inhibitors: qHTS Assay for Rice alpha-Glucosidase at pH 5.0 (AID 997).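 Also: 0% = full activity with enzyme and -100% = basal without enzyme.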 In short, it runs like this: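 Rice alpha-glucosidase (4 nM final) with 400 uM 4-methylumbelliferyl-alpha-D-glucopyranoside in citrate buffer pH 5.0, 20 min at room temperature, stopped at pH 10; fluorescence 365/440 nm, compounds 0.7 nM–77 uM, AC50 from Hill fits.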

Experiment [10] deals with DNA repair nuclease/redox regulator APEX1 (Homo sapiens) (UniProt P27695). As to the kind of experiment: qHTS Validation Assay for Inhibitors of the Human Apurinic/apyrimidinic Endonuclease 1 (APE1) (AID 1705;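 also: TAMRA fluorescence gain over two minutes as APE1 cuts a quenched THF abasic duplex; series mostly up to about 57 µM; % is scaled to controls: 0 for no effect and ±100 for the full control effect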). In short, it runs like this: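 Substrate: 50 nM final fluorophore/quencher THF-abasic duplex. Enzyme preincubated with compounds 15 min, RT. Progress derived from fluorescence difference, third minus first kinetic read.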

Experiment [11] in a line: Counterscreen for APE1 Inhibitors: Fluorescent Dye Displacement Validation Assay (AID 1707).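 Also: plate controls were ThO with dsDNA and no compound for no effect and ThO without dsDNA for full effect.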 In short, it runs like this: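 ThO 250 nM + dsDNA 50 nM (THF abasic site, 5'-TAMRA), Tris-HCl pH7.5/50mM NaCl/2 mM MgCl2/0.01% Tween-20; compounds pin-transferred; ex 480/em 540 nm endpoint. Neutral = no compound; no-DNA ThO wells = negative control.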
Experiment [12] in a line: qHTS for differential inhibitors of proliferation of Plasmodium falciparum line D10 (AID 1877).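 Also: parasites grown with compound for 72 h before DNA staining.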 Also: potency is read from the fitted curve at half-maximal effect.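 As to activity change, negative = inhibition: plate controls were vehicle wells for no effect and reference inhibitor wells for full effect.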
Experiment [13] can be described thus: qHTS for differential inhibitors of proliferation of Plasmodium falciparum line Dd2 (AID 1882). Also: nearly all actives have a fitted effect of over 65% in size. Also: potency is read from the fitted curve at half-maximal effect.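 As to activity change, negative = inhibition: series mostly up to about 29 µM; compound exposure of 72 h on infected erythrocytes; plate controls were DMSO vehicle for no effect and 0.29 µM artemisinin for full effect.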 The conditions noted are these: Potency: Plasmodium falciparum Dd2 proliferation inhibition. In short, it runs like this: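 SYBR Green I DNA fluorescence read-out, ex 485/em 535 nm. Signals were normalized to 0.29 uM artemisinin and DMSO wells, then corrected using vehicle-only plates flanking each stack. Parasite growth ran 72 h in erythrocytes before lysis.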

Experiment [14] has as its target Ferritin light chain (Equus caballus) (UniProt P02791). As to the kind of experiment: qHTS Validation Assay for Identification of Novel General Anesthetics (AID 2323). Also: series mostly up to about 77 µM; % is scaled to controls: 0 for no effect and ±100 for the full control effect. In short, it runs like this:
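Normalized fluorescence response, scaled between free 1-AMA and 1-AMA/apoferritin complex, fitted to a four-parameter Hill equation for concentration-effect values. Binding mix: 10 uM horse-spleen apoferritin, 50% saturated 1-AMA in PBS; read 380/535 nm after 10 min.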

Experiment [15] deals with ATP-dependent DNA helicase Q1 (Homo sapiens) (UniProt P46063). The experiment is described as follows: qHTS Validation Assay for Inhibitors of RecQ-Like Dna Helicase 1 (RECQ1) (AID 2353).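 Also: plate controls were DMSO vehicle for no effect and enzyme-free control for full effect.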 In short, it runs like this: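 50 nM RECQ1T1 preincubated 15 min with compound in Tris pH 8.0 buffer with MgCl2, DTT, Tween-20 and 2.5 ug/ml poly(dI-dC); started with 200 nM TAMRA/BHQ-2 forked duplex and 2 mM ATP. Unwinding read as fluorescence (525/598 nm), two reads 2 h apart.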

A short description of experiment [16]: Validation screen for small molecules that induce DNA re-replication in MCF 10A normal breast cells (AID 463097). Also: 0% is about no effect; nearly all actives have a fitted effect of over 60% in size. In short, it runs like this:
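Following 48 hr compound incubation (37 C, 5% CO2), MCF 10A cells receive Hoechst for 40 min at 37 C. Nuclei are then scanned (excitation 405 nm, emission 500-530 nm) for total fluorescence intensity.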

The nature of experiment [17]: Quantitative high throughput screen for delayed death inhibitors of the malarial parasite plastid, 48 hour incubation (AID 488752). Also: nearly all actives have a fitted effect of over 65% in size. Also: potency is read from the fitted curve at half-maximal effect. As to activity change, negative = inhibition: % is scaled to controls: 0 for no effect and ±100 for the full control effect. In short, it runs like this:
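One parasite generation (48 h, 37 C, 5% CO2) of luciferase-reporter P. falciparum in erythrocytes is run with test compound; decreased luminescence indicates inhibited growth.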

Experiment [18] has as its target Thyrotropin-releasing hormone receptor (Homo sapiens) (UniProt P34981). The experiment is described as follows: qHTS for Small Molecule Agonists and Allosteric Enhancers of Human TRH Receptor: Validation Screen for Agonists (AID 493127;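 active = calcium activation more than 3 SD above the typical response in the agonist read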;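 also: intracellular calcium rise by fluo-8 fluorescence before TRH EC20 addition; 0% is about no effect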). The following applies: TRH receptor agonist cell assay; at 2 µM; hits give high values. In short, it runs like this: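 Gq-coupled calcium mobilization in TRHR cells after compound addition, monitored kinetically with fluo-8 dye on an FDSS reader.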

Experiment [19] has as its target Galactokinase (Homo sapiens) (UniProt P51570). As to the kind of experiment: qHTS Validation Assay for Inhibitors of Human Galactokinase (GALK) (AID 493189). Also: 0% is about no effect. In short, it runs like this:
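Enzyme activity is inferred from ATP consumption: human GALK phosphorylates galactose (100 uM) using 35 uM ATP for 1 h at room temperature, and luciferase-based Kinase-Glo Plus reports unconsumed ATP.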

Experiment [20] addresses N-terminal Xaa-Pro-Lys N-methyltransferase 1 (Homo sapiens) (UniProt Q9BV86). The experiment is described as follows: Confirmatory qHTS for Inhibitors of N-terminal methyltransferase 1 (NTMT1): MTaseGlo Assay (AID 1645874).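 Also: luminescence from SAH made as NTMT1 methylates SPKRIA peptide using SAM; series mostly up to about 100 µM; 0% = DMSO control and -100% = no-enzyme control; nearly all actives have a fitted effect of over 65% in size.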 In short, it runs like this:
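Compounds are incubated with 125 nM NTMT1 and 100 uM SAM for 15 min before the SPKRIA peptide (1 uM) starts a 30 min room-temperature methylation. SAH is measured by coupled luciferase luminescence and curves fitted to a Hill equation.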

Pyruvate kinase (Leishmania mexicana), sequence (Q27686 2-499 E452W): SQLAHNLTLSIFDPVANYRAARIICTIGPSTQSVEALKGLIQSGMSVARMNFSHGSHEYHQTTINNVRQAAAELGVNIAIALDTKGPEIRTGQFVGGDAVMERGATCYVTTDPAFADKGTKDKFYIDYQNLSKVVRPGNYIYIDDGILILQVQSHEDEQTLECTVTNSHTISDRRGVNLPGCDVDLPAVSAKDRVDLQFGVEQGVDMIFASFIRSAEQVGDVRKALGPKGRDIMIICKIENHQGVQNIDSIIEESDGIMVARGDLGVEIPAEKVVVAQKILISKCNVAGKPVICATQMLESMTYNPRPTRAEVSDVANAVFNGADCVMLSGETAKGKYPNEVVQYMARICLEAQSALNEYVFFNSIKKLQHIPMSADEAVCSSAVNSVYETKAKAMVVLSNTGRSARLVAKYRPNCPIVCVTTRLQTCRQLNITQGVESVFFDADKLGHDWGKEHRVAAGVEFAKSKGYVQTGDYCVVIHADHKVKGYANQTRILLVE
Guanine nucleotide-binding protein G(i) subunit alpha-1 (Homo sapiens), sequence (P63096 whole entry, looked up): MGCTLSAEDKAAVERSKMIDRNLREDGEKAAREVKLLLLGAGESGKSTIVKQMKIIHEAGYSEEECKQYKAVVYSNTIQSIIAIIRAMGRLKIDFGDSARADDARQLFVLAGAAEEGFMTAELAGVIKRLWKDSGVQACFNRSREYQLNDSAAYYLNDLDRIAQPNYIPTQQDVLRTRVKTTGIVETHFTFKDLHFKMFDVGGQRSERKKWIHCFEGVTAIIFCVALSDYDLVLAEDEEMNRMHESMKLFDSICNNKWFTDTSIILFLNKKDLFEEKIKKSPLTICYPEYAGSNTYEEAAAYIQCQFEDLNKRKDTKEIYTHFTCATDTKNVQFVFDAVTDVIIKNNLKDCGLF
Cytochrome P450 2C9 (Homo sapiens), sequence (P11712 whole entry, looked up): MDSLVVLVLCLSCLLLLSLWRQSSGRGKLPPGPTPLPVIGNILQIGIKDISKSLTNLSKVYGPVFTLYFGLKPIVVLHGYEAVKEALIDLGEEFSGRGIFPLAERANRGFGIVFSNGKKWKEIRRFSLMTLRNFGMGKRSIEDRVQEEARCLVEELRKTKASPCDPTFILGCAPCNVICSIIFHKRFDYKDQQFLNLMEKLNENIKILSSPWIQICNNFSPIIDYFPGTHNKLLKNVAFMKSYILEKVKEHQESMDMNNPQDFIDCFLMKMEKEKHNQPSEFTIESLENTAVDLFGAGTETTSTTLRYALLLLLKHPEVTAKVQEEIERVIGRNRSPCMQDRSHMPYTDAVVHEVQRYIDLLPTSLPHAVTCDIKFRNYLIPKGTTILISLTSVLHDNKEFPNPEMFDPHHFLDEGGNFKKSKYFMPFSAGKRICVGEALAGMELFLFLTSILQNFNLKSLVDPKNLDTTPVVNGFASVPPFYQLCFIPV
Cytochrome P450 2C19 (Homo sapiens), sequence (P33261 whole entry, looked up): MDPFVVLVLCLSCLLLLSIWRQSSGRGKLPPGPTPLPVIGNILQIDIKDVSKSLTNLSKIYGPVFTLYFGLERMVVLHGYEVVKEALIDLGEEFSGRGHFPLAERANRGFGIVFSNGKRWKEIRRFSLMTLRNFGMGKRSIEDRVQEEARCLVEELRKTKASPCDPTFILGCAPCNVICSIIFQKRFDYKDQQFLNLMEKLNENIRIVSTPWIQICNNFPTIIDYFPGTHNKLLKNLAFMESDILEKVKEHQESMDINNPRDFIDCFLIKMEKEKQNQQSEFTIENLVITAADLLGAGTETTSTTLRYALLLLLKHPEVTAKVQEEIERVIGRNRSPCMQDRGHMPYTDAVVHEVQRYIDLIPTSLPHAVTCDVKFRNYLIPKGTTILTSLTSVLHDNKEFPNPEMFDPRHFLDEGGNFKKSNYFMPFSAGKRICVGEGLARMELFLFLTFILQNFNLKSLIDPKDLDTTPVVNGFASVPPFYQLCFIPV
Alpha-galactosidase A (Homo sapiens), sequence (P06280 whole entry, looked up): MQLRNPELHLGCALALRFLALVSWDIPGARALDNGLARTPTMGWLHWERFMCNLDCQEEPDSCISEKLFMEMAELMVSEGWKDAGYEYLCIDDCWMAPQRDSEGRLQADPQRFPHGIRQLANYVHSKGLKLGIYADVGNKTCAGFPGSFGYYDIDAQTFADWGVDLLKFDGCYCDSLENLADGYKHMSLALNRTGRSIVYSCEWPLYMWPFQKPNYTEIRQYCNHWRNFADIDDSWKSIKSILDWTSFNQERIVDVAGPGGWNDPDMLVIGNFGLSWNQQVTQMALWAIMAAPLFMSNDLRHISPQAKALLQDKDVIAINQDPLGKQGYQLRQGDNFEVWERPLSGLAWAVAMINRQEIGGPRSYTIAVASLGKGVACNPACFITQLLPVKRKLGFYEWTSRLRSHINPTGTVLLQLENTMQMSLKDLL
Pyruvate kinase PKM (Homo sapiens), sequence (P14618 whole entry, looked up): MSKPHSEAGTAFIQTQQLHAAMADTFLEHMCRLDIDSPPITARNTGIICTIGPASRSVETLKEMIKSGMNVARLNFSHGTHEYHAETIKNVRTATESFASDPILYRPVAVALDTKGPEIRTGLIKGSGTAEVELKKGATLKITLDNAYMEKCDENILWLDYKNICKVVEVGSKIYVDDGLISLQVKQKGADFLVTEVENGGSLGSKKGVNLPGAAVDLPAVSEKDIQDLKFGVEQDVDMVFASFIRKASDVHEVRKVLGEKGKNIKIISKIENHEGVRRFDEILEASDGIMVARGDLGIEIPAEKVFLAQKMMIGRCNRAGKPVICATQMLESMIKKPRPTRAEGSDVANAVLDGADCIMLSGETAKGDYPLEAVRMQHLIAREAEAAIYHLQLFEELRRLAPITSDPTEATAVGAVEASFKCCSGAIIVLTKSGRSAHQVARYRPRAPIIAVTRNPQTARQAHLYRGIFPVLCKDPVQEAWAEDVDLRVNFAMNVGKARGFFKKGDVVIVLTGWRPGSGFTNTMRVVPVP
Muscarinic acetylcholine receptor M1 (Rattus norvegicus), sequence (P08482 whole entry, looked up): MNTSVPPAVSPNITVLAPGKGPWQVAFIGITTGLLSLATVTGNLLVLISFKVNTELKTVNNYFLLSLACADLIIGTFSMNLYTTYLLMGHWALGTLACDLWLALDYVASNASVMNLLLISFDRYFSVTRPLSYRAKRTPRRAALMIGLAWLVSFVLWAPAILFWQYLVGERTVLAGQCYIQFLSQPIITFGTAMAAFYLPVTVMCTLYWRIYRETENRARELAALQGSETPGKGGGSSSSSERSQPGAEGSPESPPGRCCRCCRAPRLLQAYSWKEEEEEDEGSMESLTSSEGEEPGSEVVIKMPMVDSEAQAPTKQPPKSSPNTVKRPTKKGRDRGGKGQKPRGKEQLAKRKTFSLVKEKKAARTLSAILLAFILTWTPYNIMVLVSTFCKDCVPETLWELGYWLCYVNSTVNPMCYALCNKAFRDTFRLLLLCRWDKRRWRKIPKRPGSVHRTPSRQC
N-terminal Xaa-Pro-Lys N-methyltransferase 1 (Homo sapiens), sequence (Q9BV86 whole entry, looked up): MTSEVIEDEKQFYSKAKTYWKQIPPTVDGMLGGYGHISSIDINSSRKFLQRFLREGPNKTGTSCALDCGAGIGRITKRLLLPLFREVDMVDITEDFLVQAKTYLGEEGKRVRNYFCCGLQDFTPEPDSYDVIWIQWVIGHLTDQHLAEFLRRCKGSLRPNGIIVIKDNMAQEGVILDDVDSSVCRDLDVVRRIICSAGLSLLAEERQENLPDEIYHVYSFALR
Ferritin light chain (Equus caballus), sequence (P02791 2-175 limits assumed): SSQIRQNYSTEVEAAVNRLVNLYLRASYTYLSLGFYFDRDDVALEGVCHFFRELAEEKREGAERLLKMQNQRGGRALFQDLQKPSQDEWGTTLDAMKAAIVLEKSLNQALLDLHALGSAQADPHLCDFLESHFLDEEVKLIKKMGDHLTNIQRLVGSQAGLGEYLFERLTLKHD
Galactokinase (Homo sapiens), sequence (P51570 whole entry, looked up): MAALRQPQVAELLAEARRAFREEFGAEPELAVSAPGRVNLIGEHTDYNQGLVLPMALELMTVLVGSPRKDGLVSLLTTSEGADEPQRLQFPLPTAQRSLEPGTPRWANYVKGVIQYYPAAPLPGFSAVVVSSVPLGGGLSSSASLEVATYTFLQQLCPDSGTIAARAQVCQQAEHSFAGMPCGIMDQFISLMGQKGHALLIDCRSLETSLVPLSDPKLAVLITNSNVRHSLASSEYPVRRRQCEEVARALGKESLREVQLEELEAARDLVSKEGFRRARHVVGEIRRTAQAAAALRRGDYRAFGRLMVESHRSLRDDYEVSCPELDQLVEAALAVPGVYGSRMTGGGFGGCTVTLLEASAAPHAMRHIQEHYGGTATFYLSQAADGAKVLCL
Thyrotropin-releasing hormone receptor (Homo sapiens), sequence (P34981 whole entry, looked up): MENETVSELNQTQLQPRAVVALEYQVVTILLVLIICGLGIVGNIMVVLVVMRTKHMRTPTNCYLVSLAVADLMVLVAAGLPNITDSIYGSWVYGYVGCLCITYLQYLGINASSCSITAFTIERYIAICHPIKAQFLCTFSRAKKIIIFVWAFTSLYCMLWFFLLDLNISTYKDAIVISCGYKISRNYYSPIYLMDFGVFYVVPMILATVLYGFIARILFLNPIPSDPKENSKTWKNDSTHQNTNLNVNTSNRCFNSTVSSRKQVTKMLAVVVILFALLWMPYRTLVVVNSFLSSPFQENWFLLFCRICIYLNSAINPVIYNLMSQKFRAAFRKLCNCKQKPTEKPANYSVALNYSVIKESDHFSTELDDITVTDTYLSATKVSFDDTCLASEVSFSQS
DNA repair nuclease/redox regulator APEX1 (Homo sapiens), sequence (P27695 whole entry, looked up): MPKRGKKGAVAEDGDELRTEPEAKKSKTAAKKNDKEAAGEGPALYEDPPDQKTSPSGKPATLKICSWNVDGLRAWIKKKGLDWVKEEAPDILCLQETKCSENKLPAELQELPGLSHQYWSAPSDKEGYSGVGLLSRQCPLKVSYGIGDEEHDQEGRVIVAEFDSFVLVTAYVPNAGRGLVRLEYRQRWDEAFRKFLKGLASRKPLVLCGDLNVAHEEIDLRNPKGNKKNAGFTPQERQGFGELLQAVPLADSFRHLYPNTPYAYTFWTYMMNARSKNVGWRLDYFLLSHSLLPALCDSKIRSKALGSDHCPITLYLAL

For the molecule `Cn1cccc1C(=O)N1CCC[C@@]2(CCN(c3ccccc3)C2)C1`, the Potency in experiment [1] is 5010 nM (active).
With `CS(=O)(=O)N1CCC2(CC1)CN(c1cccc(-c3ccccc3)c1)C2`, the Potency entry in experiment [2] is “inactive”.
`COc1ccccc1-c1nccc(NCc2cnc(C)cn2)n1`: the activation in experiment [3] was 3.22%.
As for `O=C(c1csnn1)N1CCC2(CC1)CN(c1ccccc1)C2`, the activation in experiment [3] is -12.1%.
As to `Cc1ccccc1-c1cncnc1N(C)Cc1ccco1`, in experiment [1], the Potency was 5010 nM (active).
For `CC(C)NC(=O)N1CCCC2(CCN(C(=O)c3cc(C(F)(F)F)cc(C(F)(F)F)c3)CC2)C1`, the activation in [3] was -9.04%.
With `O=C(Nc1cccc(F)c1)N1CCCC2(CCN(C(=O)c3ccncc3)CC2)C1`, the Potency in experiment [2] is 79.4 nM (active).
As for `O=C(c1cnccn1)N1CCC2(CCCN(c3ccccc3)C2)CC1`, the Potency in [1] is 501 nM (active).
The same measure, in the same setting: the figure for `O=C(c1ccco1)N1CCC[C@@]2(CCN(c3ccccc3)C2)C1` is 5010 nM (active).
As for `Cn1cc(-c2nc3cnc(Oc4cccc(Cl)c4)nc3n(CCC#N)c2=O)c2ccccc21`, the Potency in experiment [3] was 1580 nM (active).
Take `COc1ccccc1CCn1c(=O)c(-c2cc(F)cc(F)c2)nc2cncnc21`: in [1], the Potency was 1580 nM (active).
In the case of `O=C(c1ccco1)N1CCC2(CC1)CN(c1ccccc1)C2`, the activation in experiment [3] was -3.45%.
With `CS(=O)(=O)N1CCC[C@@]2(CCN(c3ccccc3)C2)C1`, the Potency in experiment [1] was 3160 nM (active).
Still for that read-out and setting: the same measure for `Clc1ccccc1-c1nccc(-n2ccnc2)n1`: 2510 nM (active).
As for `CC(C)CN1CC[C@@]2(CCCN(C(=O)c3cnccn3)C2)C1`, the activation in [3] was -0.465%.
On the same count and under the same terms, the figure for `COC(=O)N1CCC2(CC1)CCN(c1ccccc1)CC2` is 0.0011%; for `O=C(c1csnn1)N1CCC2(CC1)CCN(c1ccccc1)CC2` it is -15.4%.
As for `Cc1noc(C)c1C(=O)N1CCC2(CC1)CCN(c1cccc(-c3ccccc3)c1)CC2`, the Potency result in [1] was “inactive”.
`N#Cc1ccc(CN2CCCC3(CCN(C(=O)c4cccc(F)c4)CC3)C2)cc1`: the activation in [3] was -15.7%.
Regarding `CCCNC[C@H](O)COc1ccccc1C(=O)CCc1ccccc1`, the result in experiment [4], in experiment [7], in experiment [8], in [9], in experiment [14] and in experiment [16] was inactive. Moreover, the call in [19] was inactive. Besides, the Potency entry in experiment [5], in experiment [6], in [10], in experiment [11] and in experiment [15] was “inactive” throughout. The Potency in experiment [12] is 2000 nM (active); in experiment [13], 1120 nM (active); in [17] it was 2080 nM (active). Also, in experiment [18], the activation was 3.19%.
As for `COc1ccc2c(c1)c(CC(=O)O)c(C)n2Cc1ccc(F)cc1`, the call in experiment [4], in [7], in experiment [8], in experiment [9], in [14] and in experiment [16] was inactive. In experiment [19], the outcome was inactive. Also, the Potency entry in experiment [5], in experiment [6], in [10], in experiment [11], in experiment [12] and in experiment [13] was “inactive” each time. Moreover, the Potency result in experiment [15] and in [17] was “inactive” in each case. In addition, the activation in [18] is 1.38%.
In the case of `Cc1ccccc1-c1cc(NCc2ccccc2)ncn1`, the Potency in [1] was 3160 nM (active).
The same measure, in the same setting: the figure for `Cc1cccc(CNc2ncncc2-c2cccc(C#N)c2)c1` is 3980 nM (active).
As to `NC(=O)C1CCN(c2nc(-c3ccccc3Cl)cs2)CC1`, the Potency entry in experiment [20] was “inactive”.
Regarding `CC(C)(C)c1ccc(-c2csc(N3CCC(C(N)=O)CC3)n2)cc1`, the Potency result in [20] is “inactive”.
On to `COc1ccc(C(=O)N2CCC3(CCN(C)CC3)CC2)cc1`, for which, in experiment [3], the activation was 5.39%.
As to `Cc1noc(C)c1-c1cc(N2CCN(C)CC2)ncn1`, in [2], the activity change, negative = inhibition is 31% [at 2.29 µM].
As for `O=C(Oc1ccccc1)N1CCC[C@@]2(CCN(c3ncccn3)C2)C1`, the Potency in experiment [1] was 2510 nM (active).
